GLD-1 RNA inh – GLD-1-TGE RNA interaction inhibition (C. elegans) | Q17339 | 0.44% of 320,000 active | purified GLD-1 + fluorescein TGE RNA, fluorescence polarization | inhibition, % at 5.96 µM;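 active means percent inhibition above a per-plate cutoff, the plate mean of test compounds plus 3 SD, cut at about 30% in these data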;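 further: 0% = DMSO wells with GLD-1 and probe and 100% = wells lacking GLD-1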
EBV gp42 block – EBV gp42 inhibition; Q1HVG2; Fluorescence polarization binding assay, mP read-out; inhibition, % (tested at 21.74 µM); 0.42% of 220,000 active; AID 1085; in the data active means inhibition above about 50%
Bcl-xL primary – inhibitors of human Bcl-xL. Q07817. AID 2129. GST-Bcl-xL / FITC-Bim BH3 peptide fluorescence polarization. 0.7% of 320,000 active. inhibition, % at 10.9 µM;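 active means inhibition above the mean of all tested compounds plus 3 SD, cutoff set per campaign, cut at about 30% in these data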;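 further: 0% = DMSO wells and 100% = unlabeled Bim-BH3 peptide competitor; inhibitors lower millipolarization by displacing the labeled peptide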
Target sequence (Q07817 whole entry, looked up): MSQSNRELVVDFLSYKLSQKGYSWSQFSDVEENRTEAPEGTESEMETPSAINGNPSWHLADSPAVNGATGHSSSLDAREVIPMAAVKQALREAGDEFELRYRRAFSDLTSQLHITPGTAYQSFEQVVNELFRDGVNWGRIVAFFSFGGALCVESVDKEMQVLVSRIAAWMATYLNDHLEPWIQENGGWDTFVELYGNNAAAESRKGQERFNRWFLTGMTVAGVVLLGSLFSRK
MCL1-BIM inh – MCL1-BIM-BH3 interaction inhibition (human); Q07820; GST-MCL1 / FITC-Bim-BH3 fluorescence polarization; inhibition, % at 10.9 µM; 0.68% of 320,000 active; AID 2057;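 active means inhibition above the mean inhibition of all tested compounds plus 3 SD, set per campaign, cut at about 40% in these data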;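 further: 0% = DMSO wells and 100% = unlabeled Bim-BH3 peptide control; higher means more loss of mP so more displacement of Bim peptide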
Target sequence (Q07820 whole entry, looked up): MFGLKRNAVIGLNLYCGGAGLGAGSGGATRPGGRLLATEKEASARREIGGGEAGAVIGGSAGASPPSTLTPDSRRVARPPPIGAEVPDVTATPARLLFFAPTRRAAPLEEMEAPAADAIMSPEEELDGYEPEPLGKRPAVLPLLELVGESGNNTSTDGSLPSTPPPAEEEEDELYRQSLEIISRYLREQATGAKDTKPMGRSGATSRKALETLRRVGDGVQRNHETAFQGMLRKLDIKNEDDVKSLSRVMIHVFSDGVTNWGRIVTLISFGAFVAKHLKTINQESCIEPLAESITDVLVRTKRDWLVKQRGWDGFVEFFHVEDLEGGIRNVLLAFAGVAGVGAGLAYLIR
eLon inh – E. coli protease La inhibition | P0A9M0 | purified E. coli Lon protease, fluorescence polarization | inhibition, % at 7.94 µM | 0.42% of 360,000 active; in the data active means inhibition above about 13%, passing the limit was not always enough;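 further: 0% = enzyme with probe and DMSO and 100% = no enzyme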
MEX-5 binding – C. elegans MEX-5 TCR-2 RNA binding activity; Q9XUB2; MEX-5/FITC-TCR2 RNA binding, fluorescence polarization; stronger effect = lower value; activity score (negative = inhibition of binding), % at 10 µM; 0.38% of 300,000 active; AID 1832;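 active means inhibition past about -25% in most replicates, and total fluorescence under double the plate's negative control median, limit read from the data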;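 further: 0% = DMSO and -100% = 5 µM competing unlabeled TCR2 RNA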
GLD-1 TGE cf – GLD-1 TGE RNA interaction inhibition, confirmation | shares compounds with GLD-1 RNA inh | inhibition, % at 5.96 µM | 10% of 550 active | GLD-1/FL-TGE RNA fluorescence polarization, biochemical | AID 2459;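 active means average inhibition across triplicates above the hit cutoff set in the primary screen, cut at about 32% in these data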;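 further: 0% = GLD-1 with RNA probe and DMSO and 100% = wells lacking GLD-1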
The depositor's hits bear a star; . = no result given. This is a sample that favours compounds with a hit; in the whole collection about 1.4% have one here.

SMILES	GLD-1 RNA inh	EBV gp42 block	Bcl-xL primary	MCL1-BIM inh	eLon inh	MEX-5 binding	GLD-1 TGE cf
Nc1nc(SCCO)[nH]c(=O)c1NC(=O)c1ccco1	4	.	5	5	20	.	.
Cc1ccc(-c2cn3cccnc3n2)cc1NC(=O)c1cccs1	31*	-3	4	3	4	-2	-4
Cc1ccc([C@H]2N[C@]3(CCCN(Cc4ccco4)C3=O)[C@H]3C(=O)N(Cc4ccccc4)C(=O)[C@@H]23)cc1	.	.	.	.	0	.	.
CC1(C)CC(=O)C2=C(C1)Nc1ccccc1NC2c1ccc(F)cc1 (stereo not given)	35*	.	46*	45*	3	-1	0
COCCn1c(=NC(=O)c2ccc(S(=O)(=O)N3CCCc4ccccc43)cc2)sc2cc(S(C)(=O)=O)ccc21	32*	-6	4	2	-4	2	-8
O=C(COc1ccc(F)cc1)Nc1nnc(S(=O)(=O)N2CCCC2)s1	0	.	4	6	-1	3	.
CCCn1c(N)c(N(CCOC)C(=O)Cc2ccc(S(=O)(=O)N3CCOCC3)s2)c(=O)[nH]c1=O	38*	.	41*	39	-1	-26*	51*
Nc1c(-c2cccc([N+](=O)[O-])c2)nc2ccccn12	32*	12	6	14	6	-2	43*
C=C(c1ccccc1Cl)[n+]1ccccc1	0	.	8	-5	-10	0	.
Cc1cccc(N2CCN(C(=O)C3COc4ccccc4O3)CC2)c1C (stereo not given)	100*	12	0	0	7	0	0
O=C(O)[C@@H]1[C@@H]2C[C@@H]2CN1c1ncccc1[N+](=O)[O-]	39*	10	47*	47*	7	-3	-2
CC1(C)Cc2c(C#N)c(N)sc(=S)c2CO1	31*	-2	40*	43*	2	1	12
Cc1cc2cc(CNC(=O)c3ccc(Br)o3)ccc2n1C	38*	15	29	36	4	1	10
Cc1ccc(C(=O)Nc2ccc(N3CCN(C(=O)c4cccs4)CC3)cc2)c(Cl)c1	6	.	-1	0	8	-2	.
CCOC(=O)N1CCN(CC(=O)c2ccc(O)c(C)c2O)CC1	0	.	9	3	3	-3	.
CCCCCCc1cc2cc(S(=O)(=O)c3ccc(C)cc3)c(=O)oc2cc1O	39*	-5	6	5	0	2	-4
O=C(COC(=O)c1ccc(O)cc1)Nc1ncc(Cl)cc1Cl	7	8	15	14	5	1	.
Cc1cc(NC(=O)COC(=O)[C@@H]2CCCN2C(=O)c2cccs2)no1	.	.	.	.	0	.	.
Cc1ccc(CS(=O)(=O)Cc2ccc(C(=O)NC3CC3)o2)cc1	33*	.	4	5	5	0	-8
CCOC(=O)NC1Cc2ccccc2C1Sc1ccccn1 (stereo not given)	5	.	3	-3	0	0	.
Nc1nnnn1/N=C/c1cc(Cl)ccc1O	38*	.	23	26	27	-23	46*
CC1CC(C)CN(C(=S)Nc2ccc(SC(F)F)cc2)C1 (stereo not given)	43*	0	3	0	10	0	4
CC1(OC(=O)CCc2ccccc2)C(=O)C=C2C=C(c3ccc(C#N)cc3)N(C3CCCCC3)C=C2C1=O (stereo not given)	15	14	20	21	-3	-3	.
CC1CCCCN1Cc1c(O)ccc2c(=O)c(-c3ccccc3)coc12 (stereo not given)	42*	.	36*	41*	1	1	-1
CN1CCC[C@@H]1CCNC(=O)c1cccc2c1C(=O)c1ccc(N3CCCC3)cc1S2(=O)=O	12	.	.	.	-30	.	.
SMILES	GLD-1 RNA inh	EBV gp42 block	Bcl-xL primary	MCL1-BIM inh	eLon inh	MEX-5 binding	GLD-1 TGE cf
O=C(COC(=O)c1nn(CCO)c(=O)c2ccccc12)Nc1ccc(Cl)c(Cl)c1	2	.	.	.	5	.	.
COc1ccc(C2C(C(=O)c3cccs3)=C(O)C(=O)N2c2cccc(C)n2)cc1 (stereo not given)	5	-5	7	-3	-1	2	.
COc1cc(NC(=O)NS(=O)(=O)c2ccc(C)cc2)cc(OC)c1	-4	-6	3	1	8	1	.
COCCCNC(=O)CC1Oc2ccccc2NC1=O (stereo not given)	10	3	3	3	-2	-1	.
CN(C1=NS(=O)(=O)c2ccccc21)c1ccc(OC(=O)c2ccccc2F)cc1	.	.	.	.	-9	.	.
N#CC1=C(N)C(C#N)(C#N)C(c2ccncc2)C2CN(C(=O)OCc3ccccc3)CC=C12 (stereo not given)	0	-23	19	14	-6	0	.
CC(C)(C)[C@H]1COC(=O)[C@H](Cc2ccc(F)cc2)CC/C=C/C[C@@H](CC(=O)N[C@H](CO)Cc2ccccc2)C(=O)N1	-2	.	.	.	-2	.	.
CC(=O)Nc1c2c3c(cccc3n(C)c1=O)C(=O)c1ccccc1-2	32*	9	47*	50*	9	-7	8
N#CC1=C(N)C(C#N)(C#N)[C@H](c2cccnc2)[C@H]2CN(C(=O)OCc3ccccc3)CC=C12	8	4	8	12	7	-1	.
Cc1cccc2nc(COc3ccc(Cl)c4cccnc34)cn12	2	-6	2	-1	-13	1	.
CCOc1ccc(NC(=O)CC2S/C(=N/N=C3CCCCCC3)NC2=O)cc1 (stereo not given)	39*	.	0	2	-14	1	1
COc1cc2oc(=O)cc(CN3CCCCC3)c2cc1Cl	.	.	.	.	-9	.	.
CCCCn1c(N)c(N(CC(C)C)C(=O)CSCC(=O)Nc2ccc(C)cc2)c(=O)[nH]c1=O	1	.	-16	-25	6	.	.
O=C(Nc1cccc2c1C(=O)NC2=O)c1ccc(S(=O)(=O)N2CCCC2)cc1	36*	.	31*	27	4	.	19
Cc1cccc(S(=O)(=O)C(C#N)c2nc3ccccc3nc2N2CCOCC2)c1 (stereo not given)	41*	-6	32*	27	6	-72*	-2
CN1C[C@H](C(=O)NC2(C)OC3(O)[C@@H]4CCCN4C(=O)[C@H](Cc4ccccc4)N3C2=O)CC2c3cccc4[nH]cc(c34)C[C@H]21 (stereo not given in full)	33*	.	36*	38	14	-1	2
O=c1c(Cc2ccccc2)c(O)ccn1Cc1ccc2c(c1)OCO2	3	1	1	-3	2	-1	.
CCCCCNCC(=O)Nc1cccc(C(=O)Nc2cccc(C(F)(F)F)c2)c1	7	-10	4	4	-2	1	.
Nc1nc(-c2ccccc2)c(N=Nc2ccccc2Cl)s1	159*	1	1	4	-76	0	-1
